Reference: PubChem BioAssay (NCI)
About 79,000 compounds went through this panel and 15% of them were active in at least one assay; those are over-represented in the sample as a whole. Values without a mark were called inactive. Calls of active or inactive are those of the source. No stated cut-off is given here; in the data, active means growth inhibition above about 70%; inactive means the rest.

Assay: NCI Yeast Anticancer Drug Screen. Data for the mec2-1 strain (AID 157)
Settings: S. cerevisiae mec2-1 strain, at 50.0 µM (retest, dose inferred, filed as 5.0), active compounds read high
Method in brief: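 Yeast mec2-1 mutant treated with compound. Readout: growth inhibition vs vehicle controls.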

| Structure (SMILES) | growth inhibition |
| --- | --- |
| O=Nc1c(O)ccc2ccccc12.[Fe].[Na+] | 98% (active) |
| CC(C)Cc1ncc(CC(C)C)n(O)c1=O | 98% (active) |
| COc1ccc2c(c1)CCc1c-2ccc(C)c1CCC(=O)O | 100% (active) |
| COc1ccc(/C=C(\C#N)c2ccccc2)cc1OC | 29% |
| CCC(=O)OCC(=O)c1ccc(-c2ccccc2)cc1 | 1% |
| C=C1CC(c2ccc(OCCCN3C(=O)c4ccccc4C3=O)c(OC)c2)OC1=O (centres undefined) | 91% (active) |
| N[C@H](C(=O)O)[C@@H]1CC(Cl)=NO1 | 96% (active) |
| Cc1ccc2c(c1)[n+]([O-])c(N)c(C#N)[n+]2[O-] | 98% (active) |
| Cc1cc(O)c2c(c1)C(=O)c1c(c(O)cc(O)c1-c1c(O)cc(O)c3c1C(=O)c1cc(C)cc(O)c1C3=O)C2=O | 70% (active) |
| CC(=O)c1csc2c1C(=O)c1scc(C(C)=O)c1C2=O | 49% |
| CCC(CCCN(CC)CCc1ccccc1)OC(=O)c1cc(OC)c(OC)c(OC)c1 (centres undefined) | 6% |
| COC(CCC[N+](C)(C)C)CC[N+](C)(C)C (centres undefined) | 83% (active) |
| CCC(=O)c1ccc2ccc3ccccc3c2c1 | 34% |
| CN(C)c1nc(N(C)C)oc(=[N+](C)C)n1 | -8% |
| COc1ccc(Cc2ccc(N)cc2)cc1 | 68% |
| CN(C)CC(CN(C)C)C(=O)c1ccc(Oc2ccccc2)cc1 | 99% (active) |
| C1C2OC2C2C1C1CC2C2OC12 (centres undefined) | -4% |
| Nc1ccc2c(c1)[nH]c(=O)c1cccc(Cl)c12 | 88% (active) |
| COc1cccc(C2c3cc4c(cc3OC(Nc3ccccc3)C2C)OCO4)c1O (centres undefined) | 95% (active) |
